Results as given in PubChem BioAssay (Tox21).
Several values for one entry are separate records, joined by “and”; a condition that tells them apart may be missing. Identical values can stand only once. Activity calls are given as the source filed them. Unless noted, calls follow the shape of the dose curve; as a rule, active = well fitted curve in the direction sought with a large enough effect in the repeat runs; inconclusive = weak or mixed curves; inactive = no such curve, though single readings can be large; an effect the other way counts as inactive or inconclusive.

Experiments:
[1] = qHTS assay to identify small molecule antagonists of the thyroid receptor (TR) signaling pathway - cell viability counter screen (AID 743064); also: nearly all actives have a fitted effect of over 50% in size; also: potency is read from the fitted curve at half-maximal effect
Summary of the method: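 GH3.TRE-Luc cells, 4 h pre-plating; cpd + T3 1 nM final; 37 °C 23.5 h; CellTiter-Fluor 30 min; fluorescence read.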

[2] = qHTS assay to identify small molecule antagonists of the thyroid receptor (TR) signaling pathway (AID 743065); also: nearly all actives have a fitted effect of over 55% in size; also: potency is read from the fitted curve at half-maximal effect
Summary of the method: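 GH3.TRE-Luc rat pituitary cells carrying two TR response elements driving luciferase were plated for 4 h, given compound plus 1 nM T3 (final), and incubated 23.5 h at 37 C. ONE-Glo luminescence measured reporter inhibition; CellTiter-Fluor fluorescence tracked cytotoxicity.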

[3] = test system: thyroid hormone receptor (rat, GH3 cells); experiment: qHTS assay to identify small molecule agonists of the thyroid receptor (TR) signaling pathway (AID 743066; calls by dose curve)
[4] = target: Estrogen receptor (Homo sapiens) (UniProt P03372); experiment: qHTS assay to identify small molecule antagonists of the estrogen receptor alpha (ER-alpha) signaling pathway (AID 743069; active = well fitted curve in the direction sought with a large enough effect in the signal ratio in the repeat runs, not every such curve was filed as active; inconclusive = weak or mixed curves, or effect the other way; inactive = no such curve, though single readings can be large or run the other way; the % refers to the signal ratio; also: potency is read from the fitted curve at half-maximal effect)
Chain of Estrogen receptor (Homo sapiens) (P03372 whole entry, looked up): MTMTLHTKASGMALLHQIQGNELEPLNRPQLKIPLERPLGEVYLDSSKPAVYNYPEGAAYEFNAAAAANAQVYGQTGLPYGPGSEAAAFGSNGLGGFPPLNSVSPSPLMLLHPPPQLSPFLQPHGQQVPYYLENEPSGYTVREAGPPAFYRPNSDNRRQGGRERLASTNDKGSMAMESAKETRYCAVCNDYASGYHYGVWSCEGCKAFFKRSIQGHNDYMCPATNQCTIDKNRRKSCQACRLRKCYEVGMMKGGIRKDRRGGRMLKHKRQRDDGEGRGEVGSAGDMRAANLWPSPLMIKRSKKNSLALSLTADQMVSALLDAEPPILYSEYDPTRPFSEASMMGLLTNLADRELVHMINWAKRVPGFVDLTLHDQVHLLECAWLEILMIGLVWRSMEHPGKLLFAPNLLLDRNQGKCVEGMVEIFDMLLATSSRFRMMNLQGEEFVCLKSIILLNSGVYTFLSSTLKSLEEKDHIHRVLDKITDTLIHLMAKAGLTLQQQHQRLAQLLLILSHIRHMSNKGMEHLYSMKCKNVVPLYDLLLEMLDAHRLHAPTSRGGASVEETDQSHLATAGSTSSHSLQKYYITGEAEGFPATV
Summary of the method: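 Screening used a UAS-driven beta-lactamase reporter integrated into HEK293 cells expressing ER-alpha, stimulated with 17beta-estradiol alongside test compounds over 18 hr at 37C; signal came from LiveBLAzer B/G FRET fluorescence.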

[5] = qHTS assay to identify small molecule antagonists of the estrogen receptor alpha (ER-alpha) signaling pathway - cell viability counter screen (AID 743074; calls by dose curve; also: nearly all actives have a fitted effect of over 45% in size)
[6] = target: Estrogen receptor (Homo sapiens) (UniProt P03372); experiment: qHTS assay to identify small molecule agonists of the estrogen receptor alpha (ER-alpha) signaling pathway (AID 743075; calls by dose curve; also: potency is read from the fitted curve at half-maximal effect)
[7] = qHTS assay to identify small molecule antagonists of the estrogen receptor alpha (ER-alpha) signaling pathway using the BG1 cell line - cell viability counter screen (AID 743081);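 also: compound given together with 17beta-estradiol as the ER stimulus; nearly all actives have a fitted effect of over 45% in size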; also: potency is read from the fitted curve at half-maximal effect
Aromatase (Homo sapiens) = Aromatase (Homo sapiens) (UniProt P11511); experiment: qHTS assay to identify aromatase inhibitors (AID 743083); also: nearly all actives have a fitted effect of over 55% in size; also: potency is read from the fitted curve at half-maximal effect
Chain of Aromatase (Homo sapiens) (P11511 whole entry, looked up): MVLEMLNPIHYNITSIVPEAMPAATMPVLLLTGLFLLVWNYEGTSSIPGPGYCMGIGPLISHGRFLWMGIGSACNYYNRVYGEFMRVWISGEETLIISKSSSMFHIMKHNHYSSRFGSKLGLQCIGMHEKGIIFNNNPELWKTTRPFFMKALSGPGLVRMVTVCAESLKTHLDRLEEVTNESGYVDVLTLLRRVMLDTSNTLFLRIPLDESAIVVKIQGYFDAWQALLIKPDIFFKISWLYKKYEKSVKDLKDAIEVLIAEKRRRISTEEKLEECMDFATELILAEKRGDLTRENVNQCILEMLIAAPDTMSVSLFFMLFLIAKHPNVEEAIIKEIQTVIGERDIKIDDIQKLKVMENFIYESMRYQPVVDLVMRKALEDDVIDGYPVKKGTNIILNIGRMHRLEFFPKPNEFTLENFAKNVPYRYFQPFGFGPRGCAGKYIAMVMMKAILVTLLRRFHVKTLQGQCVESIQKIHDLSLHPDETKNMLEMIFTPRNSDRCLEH

[8] = target: Estrogen receptor (Homo sapiens) (UniProt P03372); experiment: qHTS assay to identify small molecule agonists of the estrogen receptor alpha (ER-alpha) signaling pathway using the BG1 cell line (AID 743079); also: nearly all actives have a fitted effect of over 20% in size; also: potency is read from the fitted curve at half-maximal effect
[9] = qHTS assay to identify small molecule antagonists of the estrogen receptor alpha (ER-alpha) signaling pathway using the BG1 cell line (AID 743080; calls by dose curve;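 also: BG1 cells stimulated with 17beta-estradiol alongside compound; series mostly up to about 70 µM; nearly all actives have a fitted effect of over 25% in size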)
Summary of the method: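 BG1-Luc-4E2 cells (endogenous full-length ER-alpha, 4xERE luciferase) hormone-starved 5 days in charcoal-stripped FBS, plated 4,000/well for 24 h, then compound plus 17beta-estradiol for 21.5 h at 37 C; ONE-Glo luminescence read.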

Measured: Potency

C=CC(=O)OCCOCCOCCOCCOC(=O)C=C
inactive: [3] | [5] | [6]
active: [1] 15.4 µM and 17.1 µM | [2] 15.4 µM and 27.1 µM | [4] 62 µM [inconclusive] and 61.1 µM [inconclusive] | [7] 61.4 µM | Aromatase (Homo sapiens) 15.4 µM and 17.1 µM

CC(=O)[O][Al][O]C(C)=O
inactive: [1] | [3] | [5] | [7] | Aromatase (Homo sapiens)

CCc1c(C(=O)NN2CCCCC2)nn(-c2ccc(Cl)cc2Cl)c1-c1ccc(Br)cc1
inactive: [5] | [6] | [7]
active: [1] 15.4 µM | [2] 8.63 µM | [4] 13.8 µM [inconclusive] | [8] 27.3 µM

CNCCCN1c2ccccc2CCc2ccccc21
active: [1] 8.04 µM | [2] 12.7 µM
not listed: [3]
inactive: all other assays above

CCCCC(CC)COC(=O)CCCCCCCCC(=O)OCC(CC)CCCC (configuration not stated)
not listed: [2] | [8]
inactive: all other assays above

C/C(=C(\CCOP(=O)(O)O)SC(=O)c1ccccc1)N(C=O)Cc1cnc(C)nc1N
not listed: [2]
inactive: all other assays above

CCN(CC)CCNc1ccc(CNC=O)c2sc3ccc(OC)cc3c(=O)c12
active: [1] 8.63 µM | [2] 24.3 µM | [6] 4.36 µM [inconclusive] | [8] 2.73 µM | [7] 4.86 µM | Aromatase (Homo sapiens) 38.6 µM
inactive: [5]

CCCCNc1ccc(C(=O)OCCOCCOCCOCCOCCOCCOCCOCCOCCOC)cc1
not listed: [2] | [9]
inactive: all other assays above

O=S(=O)(Oc1ccc(Cl)cc1)c1ccccc1
not listed: [2] | [8]
inactive: all other assays above

Nc1c(CC(=O)O)cccc1C(=O)c1ccc(Br)cc1
not listed: [2]
inactive: all other assays above

COC(=O)c1ccc(I)cc1S(=O)(=O)NC(=O)Nc1nc(C)nc(OC)n1
inactive: [1] | [2] | [5] | [7] | Aromatase (Homo sapiens)

NC(=O)C(c1ccccc1)(c1ccccc1)[C@@H]1CCN(CCc2ccc3c(c2)CCO3)C1
active: [1] 6.68 µM | [2] 26.6 µM
not listed: [3]
inactive: all other assays above

CN(C)C(=O)NC1(c2ccccc2)CCN(CC[C@@]2(c3ccc(F)c(F)c3)CN(C(=O)c3ccccc3)CCO2)CC1
active: [1] 31.9 µM | [2] 56.7 µM
inactive: [5] | Aromatase (Homo sapiens)

OCc1cc(C(O)CNCCCCCCOCCCCc2ccccc2)ccc1O (configuration not stated)
active: [1] 7.5 µM and 11.9 µM | [2] 10.6 µM and 8.41 µM | [7] 23.7 µM | Aromatase (Homo sapiens) 26.6 µM
inactive: [4] | [5] | [6]

COC(=O)C1=C(C)NC(COC(N)=O)=C(C(=O)OC(C)C)C1c1cccc(Cl)c1Cl (configuration not stated)
active: [1] 26.6 µM | [2] 16.8 µM | Aromatase (Homo sapiens) 29.8 µM
inactive: [5] | [8] | [9]

CC1=CCCC(C)(C)C12CCC(C)O2 (configuration not stated)
inactive: [1] | [3] | [5] | [7]

CNC(=O)CN(CCN(CCN(CC(=O)[O-])CC(=O)NC)CC(=O)[O-])CC(=O)[O-].O.[Gd+3]
not listed: [2]
inactive: all other assays above

C[C@@H](c1ncncc1F)C(O)(Cn1cncn1)c1ccc(F)cc1F (some centres not stated)
not listed: [2] | [5]
inactive: all other assays above

Cc1ncc(CO)c(C=O)c1O
not listed: [2]
inactive: all other assays above

Nc1ccc(S(=O)(=O)Nc2ccccc2)cc1
inactive: [1] | [3] | [5] | [7] | Aromatase (Homo sapiens)

COC(C)OC
not listed: [2]
inactive: all other assays above

CC(=O)c1ccc2c(c1)N(CCCN1CCC(CCO)CC1)c1ccccc1S2
active: [1] 10.1 µM | [2] 11.4 µM
inactive: [4] | [5] | [6] | [8] | Aromatase (Homo sapiens)

CCn1cc(C(=O)O)c(=O)c2cnc(N3CCNCC3)nc21
inactive: [1] | [3] | [5] | [7] | Aromatase (Homo sapiens)

COc1cc(C(=O)OCCCN2CCCN(CCCOC(=O)c3cc(OC)c(OC)c(OC)c3)CC2)cc(OC)c1OC
inactive: [4] | [6] | Aromatase (Homo sapiens)
active: [1] 8.41 µM | [2] 13.3 µM | [7] 9.44 µM

CN1CCC(=C2c3ccccc3Sc3ccccc32)CC1
active: [1] 5.96 µM | [2] 8.41 µM
inactive: [8]

COc1ccc(S(=O)(=O)N2C(=O)[C@@](c3ccccc3OC)(N3C[C@H](O)C[C@H]3C(=O)N(C)C)c3cc(Cl)ccc32)c(OC)c1
inactive: [5] | [6]
active: [1] 34.4 µM | [2] 68.6 µM | [4] 43.6 µM [inconclusive] | Aromatase (Homo sapiens) 61.1 µM

CCCCCCCCCCO[C@@H]1O[C@H](CO)[C@@H](O)[C@H](O)[C@H]1O
not listed: [2] | [9]
inactive: all other assays above

C[C@@H]1C[C@H]2O[C@@]3(O[C@@H]2C(C)(C)O)[C@H](O)[C@@]2(C)[C@@H]4CC[C@H]5C(C)(C)[C@@H](O[C@@H]6OC[C@@H](O)[C@H](O)[C@H]6O)CC[C@@]56C[C@@]46CC[C@]2(C)[C@@H]13
not listed: [2]
inactive: all other assays above
